The values below come from ChEMBL document CHEMBL3433997, “St. Jude Leishmania screening dataset” (2016).

Each structure is given as a SMILES string.

Format in all cases: functional
Test [1] concerns the target Solute carrier family 2, facilitated glucose transporter member 1 (Homo sapiens) (UniProt P11166). In words: ST_JUDE_LEISH: Cytotoxicity at 2uM final concentration against transgenic Leishmania Mexicana promastigotes LmGLUT1 that are glucose transport deficient and complemented with the human glucose transporter GLUT1. Activity is measured by DNA content using SYBR green in vitro.

Test [2] has as its target Hexose transporter 1 (Plasmodium falciparum) (UniProt O97467). Kind of test: ST_JUDE_LEISH: Cytotoxicity at 2uM final concentration against transgenic Leishmania Mexicana promastigotes LmPfHT that are glucose transport deficient and complemented with the Plasmodium falciparum hexose transporter. Activity is measured by DNA content using SYBR green in vitro.
Test [3] has as its target Glucose transporter (Leishmania mexicana) (UniProt O61059). In words: ST_JUDE_LEISH: Cytotoxicity at 2uM final concentration against transgenic Leishmania Mexicana promastigotes LmGT2 that are glucose transport deficient and complemented with the L. Mexicana glucose transporter 2. Activity is measured by DNA content using SYBR green in vitro.

Sequence of Solute carrier family 2, facilitated glucose transporter member 1 (Homo sapiens) (P11166 whole entry): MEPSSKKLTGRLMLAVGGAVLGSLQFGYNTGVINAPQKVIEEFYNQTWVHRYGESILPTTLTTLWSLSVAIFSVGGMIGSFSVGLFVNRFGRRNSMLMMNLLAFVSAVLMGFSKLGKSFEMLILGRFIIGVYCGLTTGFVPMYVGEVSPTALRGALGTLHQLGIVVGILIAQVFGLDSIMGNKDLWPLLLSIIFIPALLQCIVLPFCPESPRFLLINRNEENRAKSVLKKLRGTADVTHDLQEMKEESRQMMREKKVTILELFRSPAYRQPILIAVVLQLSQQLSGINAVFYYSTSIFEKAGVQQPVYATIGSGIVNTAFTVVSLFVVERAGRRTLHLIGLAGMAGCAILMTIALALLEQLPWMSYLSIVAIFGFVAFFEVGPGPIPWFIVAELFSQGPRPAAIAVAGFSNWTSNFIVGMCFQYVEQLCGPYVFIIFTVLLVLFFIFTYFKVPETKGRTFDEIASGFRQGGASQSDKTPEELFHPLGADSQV

As for `COc1ccc(C2CC(=O)C3=C(C2)NC(C)=C(C(=O)OC2CCCC2)C3c2cccc(O)c2)cc1OC` (stereo unspecified), the inhibition (as a rule, the change of the read-out against control, counted positive when it falls) in test [1] stood at 4.21%; in test [2] it was 1.05%; in test [3], 0.17%.

For the compound `CN(C)CCOc1cc(NC(=O)c2ccc(-c3ccc(Cl)cc3Cl)cc2)ccc1-c1ccccc1`, the figures for the inhibition in test [1], in test [2] and in test [3] were 0.11%, 0.95% and -0.43%, respectively.

For the compound `COc1ccc(-c2ccc(NC(=O)c3ccc(Cl)cc3)cc2)cc1CN1CCNCC1`, the inhibition was 1.97% in test [1], 2.41% in test [2] and 2% in test [3].

Consider `CS(=O)(=O)c1ccc(CCNCc2ccc(-c3ccc(CNC4CCN(Cc5ccccc5)CC4)cc3)nc2)cc1`, for which the inhibition in test [1] was -0.83%; in test [2] it was -1.16%; in test [3], -2.69%.

On to `CCN(CC)CCN(Cc1ccc(-c2ccc(C(F)(F)F)cc2)cc1)C(=O)Cn1c(CCc2cc(F)c(F)c(F)c2)nc(=O)c2ccccc21`, for which the inhibition was 9.62% in test [1], 9.17% in test [2] and 8.54% in test [3].

`CN1CCN(c2cccc(Nc3nccc(NCC(O)c4ccccc4)n3)c2)CC1` (stereo unspecified): the inhibition turned out to be 1.83% in test [1], 1.6% in test [2] and 0.06% in test [3].

As to `Fc1cccc(Nc2nc(NCc3ccc(OCc4ccccc4)cc3)nc(Nc3cccc(F)c3)n2)c1`, the results for the inhibition in test [1], in test [2] and in test [3] were 11.8%, 9.09% and 8.22%, respectively.

`CC1=C(C(=O)OCCOCc2ccccc2)C(c2ccccc2C(F)(F)F)C(C(=O)OCCOCc2ccccc2)=C(C)N1`: the inhibition in test [1] is -0.46%; in test [2], -0.98%; in test [3], -2.95%.

Regarding `CCN(CC)CCN(Cc1ccc(-c2ccc(C(F)(F)F)cc2)cc1)C(=O)Cn1c(CCc2cccc(F)c2F)nc(=O)c2sccc21`, the inhibition in test [1] is 0.1%; in test [2], 1.36%; in test [3], -0.22%.

In the case of `N#Cc1ccc(-c2ccc(OCC(O)CN3CCCN(C(=O)C(c4ccc5c(c4)OCO5)N4CCN(C/C=C/c5ccccc5)CC4)CC3)cc2)cc1` (stereo unspecified), the inhibition in test [1] was 4.32%; in test [2], 2.9%; in test [3] it was 2.95%.

For the compound `FC(F)(F)c1ccc2[nH]ccc(=NN=CC=Cc3ccccc3)c2c1`, the figures for the inhibition in test [1], in test [2] and in test [3] were 0.22%, 0.25% and 4.34%, respectively.

On to `O=C(Nc1ccc(Cl)cc1)Nc1ccc2nonc2c1`, for which the values for the inhibition in test [1], in test [2] and in test [3] were 0.79%, 1.43% and 0.9%, respectively.

Turning to `CN(C)CCCOc1ccc(CN2CC[C@H](NC(=O)c3ccc(Cl)c(Cl)c3)C2)c2ccccc12`, the inhibition in test [1] is -0.55%; in test [2], 1.01%; in test [3], 0.71%.

As to `CCNC(=O)N1CCc2ccc(Oc3nc(NCc4ccccc4OC)ncc3C)cc2CC1`, the inhibition came to 5.14% in test [1], 6.01% in test [2] and 2.64% in test [3].

Take `NC1CCCN(Cc2cccc(-c3ccc(-c4nc5cc(F)ccc5[nH]4)cc3)c2)C1` (stereo unspecified): the inhibition in test [1] is 3.55%; in test [2], 3.14%; in test [3] it was 3.43%.

With `Cc1cccc2nc(-c3ccc(-c4ccc(NC(=O)C(=O)c5cccn5C)cc4)cc3)[nH]c12`, the inhibition in test [1] is 5.06%; in test [2] it was 1.84%; in test [3] it was 0.5%.

`CNCCNCc1ccc(-c2ccc(-c3nc4ccccc4[nH]3)s2)cc1`: the inhibition in test [1] turned out to be 3.78%; in test [2], 4.5%; in test [3] it was 3.75%.

Take `Cc1cccc2nc(-c3cccc(-c4ccc(NC(=O)Cc5ccon5)cc4)c3)[nH]c12`: the inhibition is 14.2% in test [1], 12.3% in test [2] and 10.8% in test [3].

In the case of `CC1(C)N=C(N)N=C(N)N1O`, the inhibition in test [1] is -0.13%; in test [2] it was 1.38%; in test [3], 0.94%.

Consider `Cc1cnc(CNCc2ccc(S(=O)(=O)Nc3ccc(Oc4cccc(Cl)c4)cc3)cc2)cn1`, for which the inhibition in test [1] is 5.34%; in test [2], 2.83%; in test [3], 2.07%.

On to `COc1ccc(Cl)cc1NC(=O)C(C)Nc1ccc(-c2ccccc2)cc1` (stereo unspecified), for which the inhibition in test [1] came out at 2.84%; in test [2], 2.75%; in test [3] it was 5.12%.

As for `COc1cc(NCC(O)CNc2cc(OC)c3ccccc3n2)nc2ccccc12`, the results for the inhibition in test [1], in test [2] and in test [3] were 33.2%, 12.5% and 4.93%, respectively.

In the case of `O=C(NCc1ccc(C(=O)NC2CCCCC2)cc1)c1ccc(O)c(-c2ccc(Cl)c(Cl)c2)c1`, the inhibition in test [1] came to 2.46%; in test [2], 1.38%; in test [3], 1.41%.

For `O=S(=O)(c1c(Cl)cc(Cl)cc1Cl)N1CCCCC(c2ccc(Cl)cc2)=N1`, the inhibition in test [1] is -1.49%; in test [2], -1.87%; in test [3] it was -1.41%.

Regarding `Oc1ccc2[nH]c(-c3ccc(F)cc3F)nc2c1CN1CCC(O)(c2ccccc2)CC1`, the inhibition in test [1] is -0.28%; in test [2], -0.92%; in test [3], 0.37%.

Take `CNC(=O)c1ccccc1Nc1nc(Nc2ccc(CCN3CCN(C)CC3)cc2)ncc1Cl`: the inhibition stood at 74.6% in test [1], 74.2% in test [2] and 56% in test [3].

Regarding `CCC(C(=O)Nc1cc(=O)[nH]c2nc(-c3ccco3)nn12)c1ccccc1` (stereo unspecified), the inhibition in test [1] was 0.95%; in test [2] it was 1.55%; in test [3], 1.71%.

Take `Clc1ccc(-c2csc3ncnc(Cl)c23)cc1`: the figures for the inhibition in test [1], in test [2] and in test [3] were 4.6%, 0.54% and 4.02%, respectively.

Consider `Cc1[nH]c(C)c(-c2ccc(OCc3ccc(F)cc3)cc2)c(=O)c1Cl`, for which the inhibition was -0.65% in test [1], -0.27% in test [2] and -1.77% in test [3].

As to `CC(=O)Nc1cccc(CN(Cc2ccc(-c3ccc(CNCc4cccnc4)cn3)cc2)C(=O)Cc2cccnc2)c1`, the inhibition in test [1] amounted to 14.6%; in test [2], 10.7%; in test [3], 14%.

Regarding `COc1ccc(CNCc2ccsc2)cc1-c1ccc(S(=O)(=O)NCCN2CCCC2)c(C)c1`, the inhibition was -0.35% in test [1], -1.19% in test [2] and -4.07% in test [3].

For the compound `COC(=O)CCCCCOc1cc(Cc2cnc(N)nc2N)cc(OC)c1OC`, the values for the inhibition in test [1], in test [2] and in test [3] were -0.5%, -5.95% and 0.35%, respectively.
